The whole screen tested about 5,500 compounds, of which about 2,000 (36%) were called active. Roughly 18% stayed inconclusive and do not appear here. Cut-off read from the data, not from the text of the source: active = normalized growth mostly below about 0.91 (no sharp cut-off); inconclusive = no clear call, values can overlap the other calls; inactive = mostly above about 0.92. Some of the results follow.
Assay: chemical genetic growth profiling, strain panel (AID 1159580);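 note: tested at 20 µM; growth read once vehicle control cultures reached saturation at 30 °C; 1 = growth at the plate median or of vehicle wells; lower values mean less growth of the strain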
Conditions: growth OD

Measured: normalized growth

Oc1cccc2cccnc12
active: S. cerevisiae deletion strains, locus YKL009W, strain mrt4, hits give low values 0.741 | S. cerevisiae deletion strains, locus YKL068W, hits give low values 0.0531 | S. cerevisiae deletion strains, locus YKL085W, strain MDH1 (second series), hits give low values 0.0521 | S. cerevisiae deletion strains, locus YKL085W, strain MDH1, hits give low values 0.0521 | S. cerevisiae deletion strains, locus YKL160W, strain elf1, hits give low values 0.0679 | S. cerevisiae deletion strains, locus YKL190W, strain CNB1, hits give low values 0.0517 | S. cerevisiae deletion strains, locus YKR001C, strain vps1, hits give low values 0.0622 | S. cerevisiae deletion strains, locus YKR026C, strain gcn3, hits give low values 0.356 | S. cerevisiae deletion strains, locus YKR091W, strain srl3, hits give low values 0.5 | S. cerevisiae deletion strains, locus YLL001W, strain dnm1, hits give low values 0.0604 | S. cerevisiae deletion strains, locus YLL026W, hits give low values 0.0573 | S. cerevisiae deletion strains, locus YLL041C, strain sdh2, hits give low values 0.132 | S. cerevisiae deletion strains, locus YLR027C, strain aat2, hits give low values 0.0569 | S. cerevisiae deletion strains, locus YLR039C, strain RIC1, hits give low values 0.0939 | S. cerevisiae deletion strains, locus YLR058C, strain SHM2, hits give low values 0.786 | S. cerevisiae deletion strains, locus YLR102C, strain apc9, hits give low values 0.0613 | S. cerevisiae deletion strains, locus YLR221C, strain rsa3, hits give low values 0.0643 | S. cerevisiae deletion strains, locus YLR258W, strain gsy2, hits give low values 0.0623 | S. cerevisiae deletion strains, locus YLR262C, strain YPT6 (second series), hits give low values 0.0792 | S. cerevisiae deletion strains, locus YLR262C, strain YPT6, hits give low values 0.124 | S. cerevisiae deletion strains, locus YLR268W, strain sec22, hits give low values 0.0693 | S. cerevisiae deletion strains, locus YLR320W, strain mms22, hits give low values 0.0884 | S. cerevisiae deletion strains, locus YLR330W, strain CHS5, hits give low values 0.0553 | S. cerevisiae deletion strains, locus YLR342W, strain FKS1 (second series), hits give low values 0.0627 | S. cerevisiae deletion strains, locus YLR342W, strain FKS1, hits give low values 0.0636 | S. cerevisiae deletion strains, locus YLR357W, strain rsc2, hits give low values 0.117 | S. cerevisiae deletion strains, locus YLR370C, strain arc18, hits give low values 0.0611 | S. cerevisiae deletion strains, locus YLR371W, strain rom2, hits give low values 0.0611 | S. cerevisiae deletion strains, locus YLR384C, strain iki3, hits give low values 0.0615 | S. cerevisiae deletion strains, locus YLR418C, strain cdc73, hits give low values 0.0961 | S. cerevisiae deletion strains, locus YML016C, strain PPZ1, hits give low values 0.0529 | S. cerevisiae deletion strains, locus YML032C, strain rad52, hits give low values 0.385 | S. cerevisiae deletion strains, locus YML120C, strain ndi1, hits give low values 0.0583 | S. cerevisiae deletion strains, locus YML124C, strain tub3, hits give low values 0.0625 | S. cerevisiae deletion strains, locus YMR058W, strain fet3, hits give low values 0.0576 | S. cerevisiae deletion strains, locus YMR078C, strain ctf18, hits give low values 0.553 | S. cerevisiae deletion strains, locus YMR125W, strain sto1, hits give low values 0.0733 | S. cerevisiae deletion strains, locus YMR129W, hits give low values 0.0569 | S. cerevisiae deletion strains, locus YMR205C, strain PFK2, hits give low values 0.214 | S. cerevisiae deletion strains, locus YMR223W, strain ubp8, hits give low values 0.0625 | S. cerevisiae deletion strains, locus YMR231W, strain pep5, hits give low values 0.0683 | S. cerevisiae deletion strains, locus YMR307W, strain GAS1, hits give low values 0.108 | S. cerevisiae deletion strains, locus YNL067W, strain RPL9B, hits give low values 0.0496 | S. cerevisiae deletion strains, locus YNL071W, strain lat1, hits give low values 0.0618 | S. cerevisiae deletion strains, locus YNL209W, strain ssb2, hits give low values 0.0612 | S. cerevisiae deletion strains, locus YNL233W, strain BNI4, hits give low values 0.0522 | S. cerevisiae deletion strains, locus YNL248C, strain rpa49, hits give low values 0.0751 | S. cerevisiae deletion strains, locus YNL250W, strain rad50, hits give low values 0.0636 | S. cerevisiae deletion strains, locus YNL271C, strain bni1, hits give low values 0.0611 | S. cerevisiae deletion strains, locus YNL298W, strain CLA4, hits give low values 0.0629 | S. cerevisiae deletion strains, locus YNL307C, strain MCK1, hits give low values 0.0661 | S. cerevisiae deletion strains, locus YNL322C, strain KRE1 (second series), hits give low values 0.0706 | S. cerevisiae deletion strains, locus YNL322C, strain KRE1, hits give low values 0.0518 | S. cerevisiae deletion strains, locus YNR049C, strain mso1, hits give low values 0.0568 | S. cerevisiae deletion strains, locus YNR052C, strain pop2, hits give low values 0.749 | S. cerevisiae deletion strains, locus YOL006C, strain TOP1, hits give low values 0.113 | S. cerevisiae deletion strains, locus YOL147C, strain pex11, hits give low values 0.127 | S. cerevisiae deletion strains, locus YOR001W, strain rrp6, hits give low values 0.0671 | S. cerevisiae deletion strains, locus YOR061W, strain CKA2, hits give low values 0.0507 | S. cerevisiae deletion strains, locus YOR069W, strain VPS5, hits give low values 0.0519 | S. cerevisiae deletion strains, locus YOR070C, strain gyp1, hits give low values 0.0577 | S. cerevisiae deletion strains, locus YOR080W, strain dia2, hits give low values 0.0646 | S. cerevisiae deletion strains, locus YOR083W, strain WHI5, hits give low values 0.167 | S. cerevisiae deletion strains, locus YOR106W, strain vam3, hits give low values 0.0652 | S. cerevisiae deletion strains, locus YOR136W, strain idh2, hits give low values 0.0689 | S. cerevisiae deletion strains, locus YOR144C, strain elg1, hits give low values 0.712 | S. cerevisiae deletion strains, locus YOR184W, strain ser1, hits give low values 0.0694 | S. cerevisiae deletion strains, locus YOR265W, strain rbl2, hits give low values 0.0565 | S. cerevisiae deletion strains, locus YOR270C, strain vph1, hits give low values 0.0934 | S. cerevisiae deletion strains, locus YOR290C, strain snf2, hits give low values 0.0963 | S. cerevisiae deletion strains, locus YOR316C, strain cot1, hits give low values 0.0587 | S. cerevisiae deletion strains, locus YPL051W, strain arl3, hits give low values 0.063 | S. cerevisiae deletion strains, locus YPL055C, strain LGE1, hits give low values 0.0702 | S. cerevisiae deletion strains, locus YPL078C, strain atp4, hits give low values 0.0642 | S. cerevisiae deletion strains, locus YPL106C, strain sse1, hits give low values 0.104 | S. cerevisiae deletion strains, locus YPL240C, strain hsp82, hits give low values 0.112 | S. cerevisiae deletion strains, locus YPL241C, strain CIN2, hits give low values 0.0551 | S. cerevisiae deletion strains, locus YPR119W, strain clb2, hits give low values 0.0623 | S. cerevisiae deletion strains, locus YPR141C, strain kar3, hits give low values 0.0649 | S. cerevisiae deletion strains, locus YPR163C, strain tif3, hits give low values 0.0763 | S. cerevisiae deletion strains, locus YPR167C, strain met16, hits give low values 0.0614 | S. cerevisiae deletion strains, strain wtn01, hits give low values 0.0583 | S. cerevisiae strains, strain wild type, hits give low values 0.0541
inactive: S. cerevisiae deletion strains, locus YLR113W, strain HOG1, hits give low values 1.04 | S. cerevisiae deletion strains, locus YNL183C, strain NPR1, hits give low values 0.919 | S. cerevisiae deletion strains, locus YOL012C, strain htz1 0.214 | S. cerevisiae deletion strains, locus YOR231W, strain MKK1, hits give low values 0.916 | S. cerevisiae deletion strains, locus YPL256C, strain CLN2, hits give low values 0.971

Source: PubChem BioAssay AID1159580 (chemical genetic matrix, 2015)
